Compound activity deposited in PubChem BioAssay by National Center for Advancing Translational Sciences (NCATS).
This is a sample that favours compounds with a hit; in the whole collection about 20% have one here.
Cycloheximide cs = affects cycloheximide protein synthesis inhibition readout, counter-screen; cell reporter, cycloheximide protein synthesis inhibition counterscreen; max response, %; hit rate 12% among 300,000; in the data active = max response mostly above about 13%, no sharp cut-off; inactive = mostly below about 14%; also: read at 38.3 µM for the half of the compounds with a filed dose; 0% is about no effect
Pf growth 48h = inhibits P. falciparum growth in the first generation, 48 h; AID 504832; Potency, µM (highest dose often 28.7 µM), without a hit: top-dose activity change, negative = inhibition, hits mostly inhibitors; hit rate 5.9% among 310,000; P. falciparum luciferase growth in erythrocytes, 48 h; also: potency is read from the fitted curve at half-maximal effect; % is scaled to controls: 0 for no effect and ±100 for the full control effect
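A one-generation exposure of luciferase-tagged malaria parasites in RPMI 1640/Albumax erythrocyte culture, 37 C and 5% CO2. Inhibition is inferred from decreased luminescence after adding detection reagent.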
HCMV inh = human cytomegalovirus inhibition | HFF cells, HCMV-luciferase reporter, 72 h; hits give low values | hit rate 4.5% among 410,000 | activity change, negative = inhibition, % at 57.5 µM | AID 1259415; in the data active = activity change below about -60%; inconclusive = no clear call, values can overlap the other calls; inactive = above about -39%; also: % is scaled to controls: 0 for no effect and ±100 for the full control effect
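Human foreskin fibroblasts infected with luciferase-reporter HCMV at MOI 1 PFU/cell, compounds at two doses. Luciferase measured 72 h post infection; normalized to buffer-only basal and Salinomycin (10uM) controls.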
Shiga inhibitor = Shiga toxin inhibition; Vero cells, Shiga toxin protein synthesis inhibition reporter; inhibition, % at 38.7 µM; hit rate 9.2% among 290,000; AID 2315; in the data active = inhibition mostly above about 28%, no sharp cut-off; inactive = mostly below about 43%; also: 0% is about no effect
Pf growth 96h = P. falciparum growth inhibition at 96 hours; P. falciparum luciferase reporter growth, 96 h; Potency, µM (doses to about 28.7 µM), for the others: at the highest dose activity change, negative = inhibition, hits mostly inhibitors; hit rate 6.9% among 320,000; AID 504834; also: potency is read from the fitted curve at half-maximal effect; % is scaled to controls: 0 for no effect and ±100 for the full control effect
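Plates of compound plus infected erythrocytes (2% hematocrit, 0.05% parasitemia final) incubate 96 hours, 37 C, 5% CO2. Detection reagent added; reduced luminescence from the parasites' luciferase reporter flags inhibition.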
* marks the source's active call; other numbers are inactive results; ? = inconclusive; / = no result shown. Unless noted, calls follow the shape of the dose curve; as a rule, active = well fitted inhibition curve with a large enough effect; inconclusive = small, poorly fitted or top-dose-only effect, or another doubt; inactive = no such curve, though single readings can be large or run the other way.

SMILES	Cycloheximide cs	Pf growth 48h	HCMV inh	Shiga inhibitor	Pf growth 96h
CCNC(=S)NNC(=O)c1ccc(OC)cc1	1	13%	4	11	?
COc1ccccc1NC(=O)COC(=O)c1ccccn1	-5	2%	73	-13	-6%
CCCCc1nnc2c(N(C)S(=O)(=O)c3ccc(C)cc3)nc3ccccc3n12	-1	?	21	8	12µM*
CCOP(=O)(OCC)c1c2c(cc3ccc(Cl)cc13)CCC2	/	/	-10	/	/
COc1cc(CCNC2=CC(=O)c3ncccc3C2=O)ccc1O	/	/	0	/	/
CC(C)c1ccc(N2C(=O)N(Cc3ccccc3Cl)c3ccccc3S2(=O)=O)cc1	/	/	-22	/	/
CC(=O)c1c(C(C)=O)c(C)n(-c2cccc([N+](=O)[O-])c2)c1C	-3	-4%	-15	-2	9.3µM*
COc1ccc2c3c(n(C)c2c1)[C@@H](CO)N(C(=O)c1cnccn1)CC31CN(C(C)=O)C1	/	/	2	/	/
O=C(Nc1ccc2c(c1)OCCO2)c1ccc(S(=O)(=O)N2CCCCC2)cc1	33*	?	?	64	-9%
CC(C)(C)OC(=O)NCCCC[C@@H](C(=O)NCCCCCCCCCCC(=O)N1CCN(C(=O)OC(C)(C)C)CC1)n1cc(CCCC(=O)O)nn1	/	7.4µM*	-14	/	5.9µM*
CC(=O)N(C)c1ccc(OCC(O)CN(Cc2ccco2)S(=O)(=O)c2ccc(C)cc2)cc1 (configuration not stated)	-3	?	-30	25	/
COc1ccc(-c2cc(=O)c3c(OC)c(OC)c(OC)cc3o2)cc1OC	7	/	/	-3	/
COC(=O)c1cc(-c2ccc3c(c2)OCO3)nc2ccccc12	0	3%	-19	7	0.41µM*
COc1cccc(CNC(=O)Cn2c(=O)cc(C)c3c(C)nn(C)c32)c1OC	/	/	-27	/	/
O=C(O)c1cccc(Cn2cc(Cl)cn2)c1	-4	11%	32	9	25%
O=C(Nc1cccc2ccccc12)c1ccccc1	42*	96%	106	96*	94%
CCOC(=O)c1ccc(NC(=O)CCn2ccc(C)n2)cc1	/	/	-5	/	/
Cc1cc(C)cc(NC(=S)NCc2cccn2C)c1	-3	?	-6	-5	?
O=C1C(c2ccncc2)=C(O)c2ccccc21	26*	132%	67	12	-7%
COc1ccccc1-c1noc(CCC(=O)Nc2cccc(C)c2)n1	11	1%	-25	31	4%
COc1ccccc1NS(=O)(=O)c1cc(C(=O)NCC(c2ccco2)N(C)C)ccc1C (configuration not stated)	/	-19%	-12	/	?
O=C(NCc1ccccc1Cl)C1CCN(C(=O)N2CCOc3ccccc32)CC1	/	/	8	/	/
O=C1C(n2ccc3ccccc32)c2cc(OC(F)(F)F)ccc2N1Cc1ccc(C(F)(F)F)cc1 (configuration not stated)	/	/	-89*	/	/
CCN1CCN(c2ccc(S(=O)(=O)N3CCCCC3)cc2NC(=O)COc2ccc(Cl)cc2)CC1	/	8.3µM*	26	/	?
O=C(Nc1cccc(Cl)c1)N1N=CCC1c1ccccc1 (configuration not stated)	-3	-11%	-39	10	-9%
SMILES	Cycloheximide cs	Pf growth 48h	HCMV inh	Shiga inhibitor	Pf growth 96h
CCC(=O)Nc1ccc(N2CCN(Cc3ccccc3)CC2)cc1	25	?	8	-5	13%
Cc1nc(C(F)(F)F)ccc1C(=O)Nc1ccc2ccccc2n1	21*	31%	-18	49*	?
O=C(NNC(=O)c1cc(OCC(F)(F)F)ccc1OCC(F)(F)F)c1cccc(C(F)(F)F)c1	20*	15µM*	12	56*	?
Cc1cccc(NC(=O)c2ccccc2O)c1C	34*	?	-86*	49*	?
Cc1ccc(NC(=O)COC(=O)c2ccc([N+](=O)[O-])o2)cc1S(=O)(=O)N1CCCCCC1	28*	-3%	17	59*	?
CCCCCNC(=O)c1cc(S(=O)(=O)N2CCCC2)ccc1F	-5	-14%	-16	-10	12µM*
CCc1sc(C(=O)NCc2ccco2)cc1C	13	-2%	20	64*	15%
Nc1[nH]nc2c1NN(c1ccc(Cl)cc1Cl)N2	48*	150%	-16	83*	163%
COc1cccc(-c2nc(CCl)cs2)c1	37*	-15%	20	57*	35%
Cc1ccc(-n2ncc(C(=O)NCCCN3CCN(C)CC3)c2C2CCN(C(=O)OC(C)(C)C)CC2)c(C)c1	/	/	-20	/	/
COc1ccccc1OCCNC(=O)c1cc(C2CC2)nc2c1cnn2C(C)C	/	?	-16	/	10µM*
Cc1cccc(NC(=O)CNC(=O)Cc2ccc3c(c2)OCCO3)c1C	/	?	-34	/	?
CCCNC(=O)/C(C#N)=C1\N=C(NC(=O)c2ccco2)c2ccccc21	11	-3%	-31	-2	-21%
O=C1C(C=NCc2cccnc2)=C(O)c2ccccc21	72*	58%	56	101*	4%
O=C1c2ccccc2C(=O)N1CCCCN(C(=O)c1cc2ccccc2oc1=O)c1ccc(F)cc1F	60*	8%	-21	74*	13%
COc1ccccc1NC(=S)NNC(=O)c1ccncc1	3	26%	7	-4	0%
CCCOc1ccc(N2C(=O)CC(N(CCOC34CC5CC(CC(C5)C3)C4)C(C)=O)C2=O)cc1 (configuration not stated)	-6	44%	4	-6	5.2µM*
COc1ccc(NC(C)=O)cc1CNC(=O)COc1ccccc1C(=O)Nc1cccc(C)c1C	1	-19%	22	/	23%
COc1ccc(S(=O)(=O)Nc2ccc(-n3cnnn3)cc2)cc1Br	/	-25%	11	/	0%
COC(=O)c1ccccc1NC(=O)CSc1n[nH]c(-c2ccco2)n1	-5	7%	-2	7	2%
Cc1cc(Cl)ccc1NC(=S)NCc1ccccc1	2	-7%	-29	-4	2%
